About 3,000 (1%) of roughly 290,000 compounds were called active. Only a selection was taken, and actives are over-represented in it overall. A number with no mark means an inactive call. Cut-off read from the data, not from the text of the source: active = inhibition mostly above about 36% (no sharp cut-off); inactive = mostly below about 34%.

The nature of this assay: inhibition of NOD1-driven NF-kB reporter – cell-based, luminescence, uHTS, primary screen (AID 1578).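 Note: HEK-293T reporter cells stimulated with the NOD1 agonist gamma-tri-DAP.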 To be noted: NOD1-driven NF-kB luciferase reporter cells, at 4 µM, active compounds read high. On the technique in general: In a reporter assay the amount or activity of a reporter protein is the signal.
What is called inhibition is the drop in the measured response relative to a control, in per cent. Turning to `C=CCN1C(=O)/C(=C2/C(=O)N(CC(=O)O)c3ccccc32)S/C1=N/c1nccs1`, the inhibition was -5.4%.

On to `CC(=O)N1[C@H](Cc2ccccc2)C=C[C@]1(C)C(=O)NCCc1c[nH]c2ccccc12`, for which the inhibition is -15.7%.

As for `CSc1nnc(CNS(=O)(=O)c2ccc(Cl)cc2)n1C`, the inhibition was -7.4%.

In the case of `CCOC(=O)C1CCN(C(=O)CCc2c(C)nc3ncnn3c2C)CC1`, the inhibition was 2.5%.

As for `COc1ccc(/C(O)=C/c2nc3ccccc3n(-c3ccccc3)c2=O)cc1`, the inhibition was -72.6%.

For `COc1ccc(NC(=O)NC2(C(=O)N3CCCCCC3)CCCCC2)cc1`, the inhibition was -9.8%.

As to `C=CCOc1c(CNc2ccc(C(=O)O)cc2)cccc1OC`, the inhibition is -2.4%.

With `COc1ccc(N(C(=O)Cn2nnc(-c3ccc(F)cc3)n2)C(C)C(=O)NC2CCCC2)cc1OC` (centres undefined), the inhibition was 10.1%.

`Nc1cc(=O)[nH]c(SCc2ccccc2Cl)n1`: the inhibition is -3.2%.

Take `COc1ccc(CNc2ncnc3cc(OC)c(OC)cc23)cc1OC`: the inhibition is -17%.

`COc1ccc(NC(=O)c2cc([N+](=O)[O-])ccc2N2CCCC2)cc1`: the inhibition is -23.7%.

With `CCCNC(=O)c1ccc(N2CCC3(CC2)CC(c2ccccc2)=NO3)c(NC(=O)c2cccc(C)c2)c1`, the inhibition was 43.2%.

Regarding `c1ccc2c(c1)oc1c(NCc3ccc4c(c3)OCO4)ncnc12`, the inhibition is 66.2% (active).

With `O=C(N/N=C/c1cc(Br)cc([N+](=O)[O-])c1O)c1ccc(NC(=O)c2ccc(F)cc2)cc1`, the inhibition is 7%.

Regarding `CN(C(=O)Nc1ccc(Cl)cc1)c1c2c(nn1C)CCCC2`, the inhibition is -14.8%.

Turning to `CCCCCCN(C(=O)CCl)c1ccccc1`, the inhibition was -4.8%.

Consider `CN(C)c1nc(/C=C(\C#N)C(N)=O)c(Cl)n1-c1ccc(F)cc1`, for which the inhibition is -6.6%.

`COc1ccc(N(C(=O)CCl)C(C(=O)NCCc2ccccc2)c2cccs2)cc1Cl` (centres undefined): the inhibition is 63.5%.

Take `CCC(=O)Nc1cccc(-c2cnc3ccccc3n2)c1`: the inhibition is -54.6%.

With `CN(c1ccc2nc3ccccc3c(=O)n2n1)C1CCCCC1`, the inhibition is 92.5% (active).

As for `Cc1cc(NC(=O)CSc2nnc(CNC(=O)c3ccc(F)cc3)o2)no1`, the inhibition was -38.1%.

As to `Cc1ccc(/C=C/C(=O)c2c(C)nc3ccccn23)cc1`, the inhibition was -11.3%.

Consider `COc1ccc(-c2nnc(-c3cccnc3)o2)cc1OC`, for which the inhibition is -21.1%.

With `Cc1ccccc1C(=O)N1CCN(C(c2ccccc2)c2ccccc2)CC1`, the inhibition was -1.2%.

With `O=C(CCl)c1ccc2c(c1)CCN2C(=O)C1CC1`, the inhibition was 76.4% (active).

For `CC(C)(C)NC(=O)CN(C(=O)C1CSC(=O)C1)c1ccc2c(c1)OCCO2` (centres undefined), the inhibition was -20.5%.

As for `O=C(Nc1cccc(Cl)c1)Nc1nnc(CSCCOc2ccc(Cl)cc2)s1`, the inhibition is 67.8% (active).

Turning to `CCc1ccc(C2=NNC(=Nc3cccc(S(=O)(=O)N(C)C)c3)SC2)cc1`, the inhibition is 72.3% (active).

Take `COc1cc(N=CC2=C(O)c3ccccc3C2=O)cc(OC)c1`: the inhibition was -21.7%.

Take `O=C(Nc1cccc(Cn2cccn2)c1)c1cc2c(s1)CCCC2`: the inhibition was 34.5% (active).

With `COCCC(=O)NC1CCCc2c1cnn2-c1cccc(C)c1C` (centres undefined), the inhibition is -25.1%.

Take `Cc1cccc(CN2CCc3c([nH]c4ccccc34)C2)c1`: the inhibition is -0.6%.

For `CCC(Sc1nc2cc(OC)c(OC)cc2c(=O)n1Cc1ccc(OC)cc1)C(=O)NCCOC` (centres undefined), the inhibition is -24.5%.

For `O=C1c2ccccc2N2C(=O)c3ccccc3[C@H]2N1c1ccccc1`, the inhibition was -14.4%.

As for `Cc1ccsc1/C=C/c1n[nH]c(=O)c(C#N)c1C`, the inhibition was 9.3%.

Consider `CN1C(=O)c2cccc(NC(=O)CCc3ccccc3)c2C1=O`, for which the inhibition is -23%.

Take `Cc1cc2oc(=O)cc(C)c2cc1NC(=O)CCl`: the inhibition was 42.5% (active).

Consider `O=C1[C@H]2[C@@H](c3ccc(F)cc3)N3C(=O)N(c4cccc(Br)c4)C(=O)[C@@]3(Cc3ccc(Cl)cc3)[C@H]2C(=O)N1C1CCCCC1`, for which the inhibition is -14.3%.

For `Oc1ccccc1CNc1ccc2c(c1)OCCO2`, the inhibition is -47.1%.

As to `Cc1c(C)n(-c2ccccc2)c2ncnc(NCCN(C)C)c12`, the inhibition is 1.2%.

On to `ON=C1c2cc(OCCN3CCCCC3)ccc2-c2ccc(OCCN3CCCCC3)cc21`, for which the inhibition is 0.3%.

For the molecule `CC(C)C[C@H](NC(=O)N1CCn2c1nc1ccccc12)C(=O)N[C@@H](C(=O)O)c1ccccc1`, the inhibition is -6%.

With `CCN1C(=O)/C(=C/N(C)c2ccccc2)OC1=S`, the inhibition was -15.3%.

Take `CSc1nc2ccc(NC(=O)c3ccco3)cc2s1`: the inhibition is -41.5%.

Regarding `COc1ccc(CN2CCN(c3cccc(C)c3C)CC2)cc1OC`, the inhibition is 21.4%.

Turning to `C/C=C(\CS(=O)(=O)c1ccccc1)S(=O)(=O)c1ccccc1`, the inhibition is 60.5%.

Consider `Nc1nc(Cl)cc(N2CCC(c3cc(-c4ccc(Cl)cc4Cl)n[nH]3)CC2)n1`, for which the inhibition was 34.5%.

`O=CNCc1nc2ccccc2n1CCCc1ccccc1`: the inhibition is -1.8%.

Turning to `COc1cc(/C=N/Nc2snc(SC)c2C#N)cc(OC)c1OC`, the inhibition was 68.9% (active).

As for `O=C(NC(c1cccnc1)C(F)(F)F)c1cc(COc2ccc3c(c2)CCCC3)on1` (centres undefined), the inhibition was 1.4%.

In the case of `O=C1c2cccc3cc([N+](=O)[O-])cc(c23)C(=O)N1/N=C/c1ccc(O)cc1O`, the inhibition was 8.5%.

As for `COC(=O)c1nc(NC(=O)c2cc(OC)c(OC)c(OC)c2)n[nH]1`, the inhibition was 15.5%.

On to `O=C(O)/C=C/c1cccnc1`, for which the inhibition was -4.2%.

On to `CC(C)C[C@H](NC(=O)OC(C)(C)C)c1n[nH]c(=S)n1N`, for which the inhibition was -16.1%.

For `O=C(Nc1nc(-c2ccccn2)cs1)c1ccc(Br)s1`, the inhibition is 32.1%.

Consider `Cc1ccc(C(=O)Nc2cccc(C(F)(F)F)c2)cc1Nc1cnccn1`, for which the inhibition was -3.7%.

Turning to `O=C(O)CSc1nc(-c2ccccc2)cc(=O)[nH]1`, the inhibition is -22.9%.

With `O=C(CN1CCN(C(=O)C2CCCO2)CC1)Nc1ccc(F)cc1` (centres undefined), the inhibition is -12%.

With `Cc1cccc2cc3c(N)c(C(=O)N4CCOCC4)sc3nc12`, the inhibition is -5%.

For the molecule `COCc1cc(N2CCOCC2)nc(SCc2ccc(Cl)cc2)n1`, the inhibition is 52.1% (active).

As to `O=C(CCc1nc2ccccc2c(=O)[nH]1)Nc1ccc(F)cc1`, the inhibition was -23.2%.

Turning to `Clc1ccc(-c2nnc(C3CC3)o2)cc1`, the inhibition was -15.4%.

Take `O=C1Cc2cc(S(=O)(=O)N3CCCCC3)ccc2N1`: the inhibition was -22.1%.

For `FC(F)(F)c1ccc(C2NCCc3sccc32)cc1` (centres undefined), the inhibition is -38.2%.

Turning to `CCC(C)(C)NC(=S)Nc1ccccc1C`, the inhibition is -38.1%.

With `CN(Cc1ccccc1)c1ncnc2sccc12`, the inhibition is 32.5%.

For the molecule `CC(C)(C)C(=O)Nc1cc2nn(-c3ccccc3)nc2cc1Cl`, the inhibition is 87.1% (active).

Regarding `CCCOc1ccc(/C=C/C(=O)Nc2ccc([N+](=O)[O-])cc2C)cc1`, the inhibition is 0.8%.

As for `Cc1cnc(C)c(N2CCN(Cc3nc(-c4cccc(F)c4F)oc3C)CC2)n1`, the inhibition is -26.1%.

Consider `O=[N+]([O-])c1cc([N+](=O)[O-])c(Oc2cccnc2Br)cc1NN1CCCCC1`, for which the inhibition was 5.9%.

Consider `O=C(COC(=O)CCSc1ccccc1)Nc1ccc(F)cc1Cl`, for which the inhibition was -14%.

For the molecule `Cc1sc2ncnc(NC3CCN(Cc4ccccc4)CC3)c2c1C`, the inhibition was 42.7%.

Take `O=C(NC(CC(=O)N1CCN(c2ccc([N+](=O)[O-])cc2)CC1)c1ccccc1)c1ccccc1Cl` (centres undefined): the inhibition is -5.6%.

Consider `C[C@@H]1NC(=O)[C@H](CCC(=O)O)NC(=O)c2cc([N+](=O)[O-])cc(F)c2NCCC[C@@H](C(N)=O)NC1=O`, for which the inhibition is -18.8%.

As to `O=C(c1cc(COc2ccc3ncccc3c2)on1)N1CCCC1`, the inhibition is 19.1%.

On to `O=C(NCc1ccccc1)c1cc[n+](CC(=O)c2cccs2)cc1`, for which the inhibition was 3.5%.

Consider `CCOc1c(Br)ccc2c1sc1nc[nH]c(=O)c12`, for which the inhibition was 66.7% (active).

On to `Cc1cc(C)cc(C(=O)NC2CC(C)(C)NC(C)(C)C2)c1`, for which the inhibition was -11.3%.

`O=C(/C=C/c1ccc2c(c1)OCO2)c1ccccn1`: the inhibition is -6.5%.

As for `CC(C)(C)c1ccc(C(=O)OC/C(O)=C(\C#N)c2nc3ccccc3s2)cc1`, the inhibition is 92% (active).

Turning to `O=S(=O)(c1ccc(S(=O)(=O)n2cnc3ccccc32)cc1)N1CCCCCC1`, the inhibition was 8.9%.

For the molecule `Cc1ccc(Nc2nc(N)nc(CSC(=S)N3CCOCC3)n2)c(C)c1`, the inhibition is -10%.

As for `CCn1cc([N+](=O)[O-])c(C(=O)Nc2nc(-c3ccc(C)cc3)c(C)s2)n1`, the inhibition is 2.6%.

As for `O=C1c2ccccc2C(=O)C2OC12` (centres undefined), the inhibition was 70.9% (active).

In the case of `Cc1ccc(C(=O)CSc2ncnc3sc4c(c23)CCC(C)C4)cc1` (centres undefined), the inhibition is -2.7%.

In the case of `COc1ccc(S(=O)(=O)Nc2ccc(O)c(Sc3ncn[nH]3)c2)cc1`, the inhibition is -28.8%.

Consider `CC(=O)N1CCN=C1SCc1ccccc1Cl`, for which the inhibition is 1.2%.

Take `O=C(c1ccc(Sc2cccc(Cl)c2)c([N+](=O)[O-])c1)N1CCN(c2ccccn2)CC1`: the inhibition was -34.4%.

On to `c1ccc(CNc2ncnc3sccc23)cc1`, for which the inhibition was 31.8%.

On to `CC1C=CCC2C(=O)N(c3cccc(C(=O)Nc4ccc(Br)cc4)c3)C(=O)C12` (centres undefined), for which the inhibition is -16.6%.

As to `Cc1ccc(-n2[nH]c(C)c(C=NC34CN5CN(CN(C5)C3)C4)c2=O)cc1C`, the inhibition is 9.5%.

For the molecule `COc1cccc(/C=C2\Sc3ccc(C(=O)NCc4cccnc4)cc3N(C)C2=O)c1`, the inhibition is 44.2%.

`CN1C/C(=C/c2cccnc2)C(=O)/C(=C/c2cccnc2)C1`: the inhibition is 37%.

Consider `O=C(O)c1cccc(N2C(=O)/C(=C/c3ccc([N+](=O)[O-])cc3)C=C2c2ccccc2)c1`, for which the inhibition is 55.4% (active).

(Values after PubChem BioAssay AID1578 (Sanford-Burnham Center for Chemical Genomics, 2009).)
